Source: PubChem BioAssay
This is a sample that favours compounds with a hit; in the whole collection about 6.7% have one here.
C_diff_HTS = blocks growth of Clostridium difficile. Clostridium difficile clinical isolate growth, OD600, 24 h; active compounds read low. growth activity, negative = inhibition, % at 16 µg/mL (by protocol). 0.25% of 86,000 active;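 active means mean growth activity at or below -80% and every replicate also at or below -80%; inconclusive means mean at or below -80% but some replicate above -80%; inactive means mean growth activity above -80%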;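 further: 0% = DMSO wells and -100% = levofloxacin 16 µg/mL wells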
T_cruzi_growth-1 = inhibitors of T. cruzi proliferation; inhibition, % at 8.34 µM; AID 624255; T. cruzi beta-gal in NIH3T3, GalScreen luminescence, 90 h; 5.9% of 77,000 active;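 active means mean inhibition above about 93%, with at least 55% of replicates each passing it, limit read from the data, passing the limit was not always enough; inconclusive means only one of those two conditions holds; inactive means neither condition holds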
Pf_Dd2_growth = P. falciparum Dd2 growth inhibition; SYBR Green, 72 h; active compounds read low; activity change, % at 10 µM; 2.3% of 94,000 active; in the data active means activity change below about -80%; inconclusive means no clear call, values can overlap the other calls
T_cruzi_growth-2 = blocks T. cruzi growth in NIH3T3 host cells. shares compounds with T_cruzi_growth-1. inhibition, % at 8.35 µM. AID 651739. 72% of 5,600 active. T. cruzi beta-gal in NIH3T3, GalScreen luminescence, 90 h;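 active means mean replicate inhibition above about 95% and at least 55% of replicates individually reaching it, limit read from the data; inconclusive means only one of the two criteria is met; inactive means neither criterion is met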
T_cruzi_growth-3 = inhibitors of T. cruzi proliferation. shares compounds with T_cruzi_growth-1. T. cruzi beta-gal in NIH3T3, GalScreen luminescence, 90 h. inhibition, % at 2.09 µM. 21% of 5,600 active;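 active means mean inhibition above about 95%, with at least 55% of replicates also reaching it, limit read from the data; inconclusive means meets just one of the two conditions; inactive means meets neither condition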;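 further: plate controls were neutral control median for no effect and positive control median for full effect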
NIH3T3_tox = kills mouse NIH/3T3 fibroblasts | shares compounds with T_cruzi_growth-1 | NIH/3T3 viability, CellTiter-Glo ATP luminescence, 90 h | cytotoxicity (signal decrease), % at 8.35 µM | 14% of 5,600 active | AID 651742;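 active means mean signal decrease across replicates above about 35% based on untreated-well scatter, with enough replicates individually passing, limit read from the data; inconclusive means no rule stated though some were filed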;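 further: 0% = median of neutral control wells and 100% = median of positive control wells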
3T3_cytotox_2 = NIH/3T3 (mouse) viability loss; shares compounds with T_cruzi_growth-1; NIH/3T3 viability, CellTiter-Glo ATP luminescence, 90 h; inhibition, % at 24.9 µM; 56% of 5,600 active;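 active means mean loss of cell viability signal at or above a set limit, and enough replicates individually reaching it; inconclusive means meets only the mean limit or only the replicate share; inactive means meets neither condition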;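 further: 0% = median of neutral control wells and 100% = median of positive control wells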
Numbers without * were called inactive; ? = inconclusive; . = not tested or not shown; + = active, no number.

SMILES C_diff_HTS T_cruzi_growth-1 Pf_Dd2_growth T_cruzi_growth-2 T_cruzi_growth-3 NIH3T3_tox 3T3_cytotox_2
CN1[C@H](C(=O)Nc2ccccc2)[C@@H](CO)[C@@H]2Cn3c(ccc(-c4ccc(F)cc4)c3=O)[C@@H]21 -6 + . 103* 11 -16 11
CC(C)(C)[S@](=O)N1Cc2cc(C(=O)NCc3ccccc3F)nc(-c3cccc(-c4cccnc4)c3)c2[C@@H]1CCO . 95 -74 . . . .
COc1ccc(NC(=O)N(C)C[C@@H]2Oc3cc(C#CCC(C)C)ccc3S(=O)(=O)N([C@@H](C)CO)C[C@H]2C)cc1 -17 91 -53 . . . .
COc1ccc(NC(=O)Nc2ccc3c(c2)C(=O)N([C@H](C)CO)C[C@H](C)[C@@H](CN(C)S(=O)(=O)c2ccc(OC)cc2)OCCCC[C@@H](C)O3)cc1 6 -28 -31 . . . .
C[C@H]1CN([C@@H](C)CO)C(=O)c2cccc(NC(=O)Nc3cccc4ccccc34)c2O[C@H]1CN(C)Cc1ccc(C(F)(F)F)cc1 . 95 -28 . . . .
N#C[C@H]1[C@@H](c2ccc(C#CC3CCCCC3)cc2)[C@H](CO)N1C(=O)c1cccc(F)c1 8 93 -26 . . . .
C[C@H](CO)N1C[C@H](C)[C@H](CN(C)C(=O)Nc2cccc3ccccc23)Oc2c(NS(=O)(=O)c3ccccc3)cccc2C1=O 1 30 -18 . . . .
O=C(C1CCOCC1)N1CC[C@@H]2[C@H](CO)Nc3ccc(-c4cccc(F)c4)cc3[C@@H]21 -12 54 -2 . . . .
COc1ccc2c3c(n(C)c2c1)[C@@H](CO)N(C(=O)CN1CCOCC1)CC31CN(C)C1 -3 . 11 . . . .
CO[C@@H]1CN(C)C(=O)c2cc(NC(=O)c3cccc(F)c3)ccc2OC[C@H](C)N(C(C)=O)C[C@@H]1C . 73 . . . . .
COCC(=O)Nc1ccc2c(c1)OC[C@@H](C)N(C(=O)c1ccncc1)C[C@H](C)[C@@H](OC)CN(C)C2=O . -11 -53 . . . .
C[C@@H]1CN([C@@H](C)CO)C(=O)c2cc(C#CC3CCCC3)cnc2O[C@@H]1CN(C)S(=O)(=O)c1cccc(F)c1 3 104* -58 96* 72 29 75*
C[C@H](CO)N1C[C@H](C)[C@@H](CN(C)C(=O)Nc2ccc(C(F)(F)F)cc2)Oc2ccc(NC(=O)Cc3cn(C)c4ccccc34)cc2C1=O -2 53 2 . . . .
C[C@@H]1CN([C@@H](C)CO)C(=O)c2cccc(NC(=O)CCCCCC(=O)Nc3ccccc3N)c2O[C@H]1CN(C)S(=O)(=O)c1ccc(Cl)cc1 -4 95* -73 91 57 -40 -12
Cc1ccc(S(=O)(=O)N(C)C[C@H]2OCCCC[C@H](C)Oc3ccc(NC(=O)Nc4ccccc4)cc3C(=O)N([C@H](C)CO)C[C@H]2C)cc1 2 ? -88* 111* 32 -3 -4
COc1cccc(S(=O)(=O)N2CCCCN3[C@@H](CO)[C@H](c4ccc(C#CC5CC5)cc4)[C@@H]3C2)c1 12 107* 4 109* 89 16 105*
C[C@@H]1CCCCO[C@@H](CN(C)Cc2ccc3c(c2)OCO3)[C@@H](C)CN([C@@H](C)CO)C(=O)c2cc(NC(=O)Nc3ccc(F)cc3)ccc2O1 7 98* -26 110* 81 -3 17
O=C(NCCc1ccccc1)[C@@H]1[C@@H](CO)[C@@H]2Cn3c(cccc3=O)[C@@H]2N1Cc1ccncc1 -1 -23 3 . . . .
C[C@H](CO)N1C[C@H](C)[C@H](CN(C)C(=O)Nc2ccccc2)Oc2ncc(C3=CCCC3)cc2C1=O 2 -269 1 . . . .
COc1ccc(S(=O)(=O)N(C)C[C@H]2Oc3ccc(NC(=O)Cn4cnnn4)cc3C(=O)N([C@@H](C)CO)C[C@@H]2C)cc1 -5 100* -25 -13 -14 -6 14
CCNC(=O)[C@@H]1[C@@H](CO)[C@@H]2Cn3c(ccc(-c4ccccc4)c3=O)[C@H]1N2C(=O)C1CC1 -1 3 15 . . . .
C[C@H](CO)N1C[C@H](C)[C@H](CN(C)C(=O)Nc2ccc(C(F)(F)F)cc2)OCc2cn(nn2)CCCC1=O -3 49 -3 . . . .
O=C(Nc1cc(F)ccc1F)N1CCCCN2[C@@H](CO)[C@@H](c3ccc(-c4cncnc4)cc3)[C@@H]2C1 -4 108* 16 -6 -13 -31 -6
C[C@H]1CN([C@@H](C)CO)S(=O)(=O)c2ccc(C#CCN(C)C)cc2O[C@H]1CN(C)Cc1ccc(F)cc1 0 39 -67 . . . .
C[C@H](CO)N1C[C@H](C)[C@H](CN(C)C(=O)Nc2cccc(C(F)(F)F)c2)OCc2ccccc2-c2c(n(C)c3ccccc23)C1=O 55 . -53 . . . .
SMILES C_diff_HTS T_cruzi_growth-1 Pf_Dd2_growth T_cruzi_growth-2 T_cruzi_growth-3 NIH3T3_tox 3T3_cytotox_2
Cc1noc(C)c1S(=O)(=O)N(C)C[C@H]1OCCCC[C@@H](C)Oc2ccc(NS(=O)(=O)c3ccc(Cl)cc3)cc2C(=O)N([C@@H](C)CO)C[C@H]1C -9 108* -71 102* 100* 22 26*
C[C@H](CO)N1C[C@H](C)[C@H](CN(C)S(C)(=O)=O)Oc2c(NS(=O)(=O)c3ccc(Cl)cc3)cccc2C1=O -1 4 9 . . . .
N#C[C@H]1[C@@H](c2ccc(C#CC3CCCC3)cc2)[C@H](CO)N1S(=O)(=O)c1ccccc1 -1 88 -46 . . . .
C[C@@H]1CN([C@@H](C)CO)C(=O)c2cccc(NC(=O)Nc3ccc(C(F)(F)F)cc3)c2O[C@H]1CN(C)Cc1ccc(Oc2ccccc2)cc1 7 126* 12 109* 102* -1 99*
C[C@@H]1CN([C@H](C)CO)S(=O)(=O)c2ccc(C#Cc3ccc(F)cc3)cc2O[C@H]1CN(C)S(=O)(=O)c1cn(C)cn1 2 110 ? . . . .
CCNC(=O)[C@@H]1[C@@H](CO)[C@@H]2Cn3c(ccc(-c4ccc(F)cc4)c3=O)[C@H]1N2C(=O)c1ccccn1 19 -74 . . . . .
C[C@H]1CCCCO[C@H](CN(C)Cc2ccc(C(F)(F)F)cc2)[C@@H](C)CN([C@@H](C)CO)C(=O)c2cc(NC(=O)Nc3ccccc3)ccc2O1 5 68 -6 . . . .
COc1ccc(NC(=O)N(C)C[C@H]2Oc3ccc(NS(=O)(=O)c4ccc(F)cc4)cc3CC(=O)N([C@H](C)CO)C[C@@H]2C)cc1 1 27 10 . . . .
Cc1ccc(S(=O)(=O)N(C)C[C@H]2OCCCC[C@H](C)Oc3ccc(NS(=O)(=O)c4ccccc4)cc3C(=O)N([C@H](C)CO)C[C@H]2C)cc1 16 ? -80 . . . .
C[C@H](CO)N1C[C@H](C)[C@@H](CN(C)Cc2ccc(Cl)c(Cl)c2)OCCCC[C@H](C)Oc2ccc(NC(=O)Nc3ccc4c(c3)OCO4)cc2C1=O 0 77 11 . . . .
CN(C)C(=O)c1ccc(-c2ccc([C@H]3[C@@H](CO)N4CCCCN(C(=O)C5CCCC5)C[C@H]34)cc2)cc1 -11 102* 18 105* 101* 15 39*
COC(=O)N(C)C[C@@H]1OCc2cn(nn2)CCCC(=O)N([C@H](C)CO)C[C@H]1C . -250 -17 . . . .
O=C(Nc1ccccc1)N1CCCCN2[C@@H](CO)[C@@H](c3ccc(C#Cc4ccccn4)cc3)[C@@H]2C1 0 101* -30 110* 105* -3 16
